The list is not random: actives were taken first. Their share in the collection is about 10%.
Luciferase inh – blocks purified firefly luciferase enzyme activity. P08659. purified P. pyralis luciferase, luminescence, biochemical. Potency, µM (top dose mostly 115 µM), most hits filed as inhibitors. 76,000 compounds, 2.5% hits. AID 1347043; note: nearly all actives have a fitted effect of over 65% in size
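FLuc 10nM, D-luciferin 10uM, ATP 10uM, Mg acetate 10mM, Tris acetate pH 7.5, Tween/BSA; cpd qHTS; enzyme added last; CCD luminescence.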
3T3 cytotox – NIH 3T3 cell cytotoxicity; Potency, µM (doses to about 96.7 µM), hits mostly inhibitors; 94,000 compounds, 4.3% hits; NIH 3T3 viability, CellTiter-Glo ATP luminescence, 48-72 h; note: nearly all actives have a fitted effect of over 55% in size
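Cytotoxicity is measured as loss of cellular ATP: NIH 3T3 cells (400/well) are exposed to compound for 48 or 72 hr at 37 °C, then CellTiter-Glo luminescence is imaged after 10 min at room temperature.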
hNpr1 antagonist – blocks ANP-stimulated signaling of human Npr1 receptor. P16066. HEK293 hNpr1 GloSensor cGMP, ANP-stimulated luminescence. Potency, µM (highest dose often 46.3 µM), hits mostly inhibitors. 76,000 compounds, 1.6% hits. AID 1347048; calls by dose curve; note: nearly all actives have a fitted effect of over 60% in size
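Compound pre-incubated 30 min at room temperature on GloSensor-loaded HEK293 cells stably carrying hNpr1 and the pGS-40F cGMP biosensor. Stimulation uses hNppA at 0.1 nM final; luminescence is taken at baseline and 20 min post-agonist.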
GPT2 inhibitor – blocks human glutamate pyruvate transaminase 2; Recombinant GPT2, coupled pyruvate oxidase/HRP Amplex Red fluorescence; Potency, µM (titrated, usually from 57.7 µM), usual class: inhibitors; 100,000 compounds, 0.25% hits; note: nearly all actives have a fitted effect of over 60% in size
Target sequence (Q8TD30 whole entry, looked up): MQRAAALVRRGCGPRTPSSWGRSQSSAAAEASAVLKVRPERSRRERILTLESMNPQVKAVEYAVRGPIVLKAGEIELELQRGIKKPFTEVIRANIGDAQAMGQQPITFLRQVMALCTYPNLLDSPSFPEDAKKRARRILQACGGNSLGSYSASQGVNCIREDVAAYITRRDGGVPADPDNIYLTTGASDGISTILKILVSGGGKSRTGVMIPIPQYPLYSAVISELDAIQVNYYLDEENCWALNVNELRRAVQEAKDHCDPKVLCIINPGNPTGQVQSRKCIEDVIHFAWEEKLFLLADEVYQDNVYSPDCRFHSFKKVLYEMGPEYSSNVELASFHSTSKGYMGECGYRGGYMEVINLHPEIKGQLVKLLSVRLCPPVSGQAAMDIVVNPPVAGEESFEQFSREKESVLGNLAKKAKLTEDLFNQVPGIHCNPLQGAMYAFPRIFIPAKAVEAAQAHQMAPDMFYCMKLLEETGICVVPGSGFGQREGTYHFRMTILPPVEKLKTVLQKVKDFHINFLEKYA
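Fluorescence read-out: pyruvate from GPT2 turnover coupled to pyruvate oxidase, HRP and Amplex Red (0.2mM ThPP, 0.2U/mL PO and HRP, 50uM Amplex final). Substrates 250uM a-KG, 2mM L-alanine; enzyme 10ng/uL; 30 min RT.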
HEK cytotox – cytotoxic compounds in HEK 293 cells. HEK 293 viability, ATP luminescence (CellTiter-Glo), 48-72 h. AID 1345083. 94,000 compounds, 6.6% hits. Potency, µM (series often up to 115 µM), most hits filed as inhibitors; note: nearly all actives have a fitted effect of over 60% in size
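Viability of HEK 293 cells, plated at 250 cells/well, was judged by cellular ATP after compound treatment for 48 or 72 hr. Luminescence was imaged 10 min after CellTiter-Glo addition at room temperature.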
Hits are given with their value. Unless noted, calls come from the whole dose curve; as a rule, active = well fitted curve in the direction sought with a large enough effect; inconclusive = small, poorly fitted or top-dose-only effect, or another doubt; inactive = no such curve, though single readings can be large; an effect the other way counts as inactive or inconclusive.

Screening CC(C)c1ccc(CN2CCCC3(CCN(c4ncccc4C(N)=O)C3)C2)cc1 (stereo not given) returned Luciferase inh inactive, 3T3 cytotox inconclusive, hNpr1 antagonist inactive, GPT2 inhibitor inactive and HEK cytotox 39.8µM.
Screening CCN1c2cc(C(=O)Nc3ccc(Br)cc3)ccc2C(=O)N2CCCCC21 (stereo not given) returned Luciferase inh inactive, 3T3 cytotox inconclusive, hNpr1 antagonist inactive, GPT2 inhibitor inactive and HEK cytotox inconclusive.
For Cc1ccc(NC(=O)Cn2ccn3nc4c(c3c2=O)CCCCC4)cc1C the results were Luciferase inh inactive, 3T3 cytotox inactive, hNpr1 antagonist inconclusive, GPT2 inhibitor inactive and HEK cytotox 39.8µM.
Screening COc1cccc(C(=O)N2CCC(Cc3nc(C(C)C)no3)CC2)c1 returned Luciferase inh inactive, 3T3 cytotox inconclusive, hNpr1 antagonist inactive, GPT2 inhibitor inactive and HEK cytotox inconclusive.
Screening CN(CCn1ccnc1)c1ccc(-c2nc(-c3cccc(Cl)c3)no2)cn1 returned Luciferase inh 3.2µM, 3T3 cytotox inconclusive, hNpr1 antagonist inconclusive, GPT2 inhibitor inactive and HEK cytotox 35µM.
For CN(C)c1ccc(-n2cnc3cccnc32)cc1 the results were Luciferase inh 35.5µM, 3T3 cytotox inconclusive, hNpr1 antagonist inactive, GPT2 inhibitor inactive and HEK cytotox inconclusive.
Screening CC(=O)NCCNC(=O)c1cccc(-c2ccc(C(F)(F)F)cc2)c1 returned 3T3 cytotox inactive, GPT2 inhibitor inactive and HEK cytotox inactive.
`COC(=O)[C@@H]1Cc2c([nH]c3ccccc23)[C@H]2C[C@@H](N3CCCCC3)C[C@@H](c3ccccc3F)N21` gave Luciferase inh inactive, 3T3 cytotox inconclusive, hNpr1 antagonist inactive, GPT2 inhibitor inactive and HEK cytotox 22.4µM.
For O=C(N[C@H]1CCN2C(=O)c3cc(-c4ccccc4F)ccc3NC(=O)[C@@H]2C1)c1ccc(F)c(Cl)c1 the results were Luciferase inh inactive, 3T3 cytotox 10µM, hNpr1 antagonist inconclusive, GPT2 inhibitor inactive and HEK cytotox 10µM.
`CCN1c2cc(C(=O)Nc3ccc(OC)c(Cl)c3)ccc2C(=O)N2CCCC21` (stereo not given) gave Luciferase inh inactive, 3T3 cytotox inactive, hNpr1 antagonist inactive, GPT2 inhibitor inactive and HEK cytotox inconclusive.
For Cc1cc(C)cc(-c2ccc(CN3CCCC3C(=O)N3CCC(Cc4ccccc4)CC3)cc2)c1 (stereo not given) the results were 3T3 cytotox 11µM, GPT2 inhibitor inactive and HEK cytotox 20µM.
Screening CC(C)c1noc(CN(C)C(=O)c2csc3nc(-c4ccc(F)cc4)cn23)n1 returned Luciferase inh inactive, 3T3 cytotox inconclusive, hNpr1 antagonist inconclusive, GPT2 inhibitor inactive and HEK cytotox 44.7µM.
For CCc1cccc(NC(=O)Cn2c(C)ccc(NS(=O)(=O)c3ccc(C)cc3)c2=O)c1 the results were Luciferase inh inactive, 3T3 cytotox inactive, hNpr1 antagonist inactive, GPT2 inhibitor inactive and HEK cytotox inactive.
Cn1cc(-c2cnc3[nH]cc(CC(=O)NCc4ccc5c(c4)OCO5)c3c2)cn1 was read as Luciferase inh inactive, 3T3 cytotox inconclusive, hNpr1 antagonist inactive, GPT2 inhibitor inactive and HEK cytotox inconclusive.
Screening O=C(C1CC1)N1CCN(CCCn2nc3n(c2=O)CCCC3)CC1 returned 3T3 cytotox inactive and HEK cytotox inactive.
For CN(Cc1ccc(-c2ccccc2)cc1)C(=O)Cc1ccc(F)cc1 the results were Luciferase inh inactive, 3T3 cytotox 35µM, hNpr1 antagonist inactive, GPT2 inhibitor inactive and HEK cytotox 50µM.
`CCOC(=O)c1ccc(NC(=O)Cn2c(N3CCCCC3)nc(C)c(C)c2=O)cc1` gave Luciferase inh inactive, 3T3 cytotox inconclusive, hNpr1 antagonist inactive, GPT2 inhibitor inactive and HEK cytotox inconclusive.
Screening Cc1nnc2ccc(N3CCN(C(=O)C4CCCC4)CC3)nn12 returned 3T3 cytotox inconclusive and HEK cytotox inactive.
Screening COc1ccc(OC)c(CNC(=O)c2ccc(N3CC4CC(C3)[C@H]3CCCC(=O)N3C4)nc2)c1 (stereo not given in full) returned Luciferase inh inactive, 3T3 cytotox inactive, hNpr1 antagonist inactive, GPT2 inhibitor inactive and HEK cytotox inactive.
Cc1cccc(C(=O)N2CC(N(Cc3ccccn3)S(C)(=O)=O)C2)c1 was read as 3T3 cytotox inactive, GPT2 inhibitor inactive and HEK cytotox inactive.
`O=C(NCc1ccccc1)c1ccc2nnc(-c3cccnc3)n2c1` gave 3T3 cytotox inactive, GPT2 inhibitor inactive and HEK cytotox inactive.
COc1ccccc1-c1nccc2c(=O)cc(-c3ccccn3)oc12 was read as Luciferase inh inactive, 3T3 cytotox inconclusive, hNpr1 antagonist inactive, GPT2 inhibitor inconclusive and HEK cytotox inconclusive.
COc1ccccc1-c1cccc(C(=O)N2CCN([S+](=O)([O-])c3c(C)noc3C)CC2)c1 was read as 3T3 cytotox inactive, GPT2 inhibitor inactive and HEK cytotox inconclusive.
`Cc1ccccc1N1Cc2c(NCCc3ccc(F)cc3)ncnc2N(C)CC1=O` gave Luciferase inh inactive, 3T3 cytotox inconclusive, hNpr1 antagonist inactive, GPT2 inhibitor inactive and HEK cytotox inconclusive.
COc1ccccc1-c1[nH]nc2ncc(-c3cnn(C)c3)nc12 was read as Luciferase inh inactive, 3T3 cytotox inconclusive, hNpr1 antagonist inactive, GPT2 inhibitor inactive and HEK cytotox 35µM.
For CC(C)N1CCC(N2CCCC2C(=O)Nc2cccc(-n3cccn3)c2)CC1 (stereo not given) the results were Luciferase inh inactive, 3T3 cytotox inactive, hNpr1 antagonist inactive, GPT2 inhibitor inactive and HEK cytotox inactive.
For Cc1cccc(OCC(=O)N2CCC(c3n[nH]c(=O)n3Cc3ccc(F)cc3)CC2)c1 the results were Luciferase inh inactive, 3T3 cytotox 20µM, hNpr1 antagonist inactive, GPT2 inhibitor inactive and HEK cytotox inactive.
`O=C(CNC(=O)c1cccc(-c2ccc(C(F)(F)F)cc2)c1)NCc1ccc(F)cc1` gave 3T3 cytotox inconclusive, GPT2 inhibitor inactive and HEK cytotox inconclusive.
O=C(NCC1(COc2ccccc2)C[C@@H](O)[C@@H](O)C1)c1ccc(F)cc1 (stereo not given in full) was read as Luciferase inh inactive, 3T3 cytotox inconclusive, hNpr1 antagonist inactive, GPT2 inhibitor inactive and HEK cytotox inconclusive.
Screening COCC(=O)Nc1ccc([C@@H](O)[C@H]2COCC(=O)N2Cc2ccccc2)cc1 returned Luciferase inh inactive, 3T3 cytotox inactive, hNpr1 antagonist inactive, GPT2 inhibitor inactive and HEK cytotox inactive.
For CC1=C[C@@H](CN(C)CCO)[C@H](C(C)C)C[C@H]1Cc1nnc(-c2ccc(N(C)C)cc2)o1 the results were Luciferase inh inactive, 3T3 cytotox 40µM, hNpr1 antagonist inactive, GPT2 inhibitor inactive and HEK cytotox 63µM.
CC1=C[C@@H](CNS(C)(=O)=O)[C@H](C(C)C)C[C@H]1Cc1nc2ccc(F)cc2[nH]1 was read as Luciferase inh inactive, 3T3 cytotox inconclusive, hNpr1 antagonist inconclusive, GPT2 inhibitor inactive and HEK cytotox 89µM.
`Cn1cccc1C(=O)N1CCCC(n2cc(-c3nc(-c4ccccc4)no3)nn2)C1` (stereo not given) gave Luciferase inh 79.4µM, 3T3 cytotox inconclusive, hNpr1 antagonist inconclusive, GPT2 inhibitor inactive and HEK cytotox inconclusive.

Assay outcomes (PubChem)
